The full data set covers some 8,800 targets. This sample favours those with a hit. About 0.5% of all pairs of compound and target were hits.
Assays:
Assay in all cases: log2 fold change, soluble protein after heating vs DMSO (PISA); higher = thermal stabilisation; K562 lysate, 10 uM; active = over 0.2 and 3.5 SD of the protein, either way, in both replicates (recomputed)
[1] = compound: C#Cc1cccc(Nc2ncnc3cc(OCCOC)c(OCCOC)cc23)c1 [erlotinib]
In short: (§1)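 Thermal stability, expressed as log-two fold change relative to solvent controls, is given from duplicates. Crude K562 extract in PBS pH 7.4 with 1 mM MgCl2, at 1 mg/mL protein, was treated with 10 μM compound for 30 min and heated in aliquots for 3 min across 48°C-58°C. After pooling, adjustment to 0.5% NP-40 at 4°C and centrifugation at 21,000xg for 90 min, supernatant protein was measured by TMTpro 16plex LC-MS/MS with channel sums equalised.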

[2] = compound: C/C(=N\NC(=O)C1=CC(=CC=C1)S(=O)(=O)N2CCOCC2)/C3=C(C=CC(=C3)Cl)O
In short: as §1

[3] = compound: C1=CC(=CC=C1C2=NC3=C(N2)C=C(C=C3)C(=O)N)OC4=CC=C(C=C4)Cl
In short: as §1

[4] = compound: C1=CC2=C(C=CC(=C2)/C=C\3/C(=O)NC(=NCC4=CC=CS4)S3)N=C1
In short: as §1

[5] = compound: C1=CC2=NC=CN=C2C=C1/C=C/3\C(=O)NC(=O)S3
In short: as §1

[6] = compound: C1=CC=C(C=C1)C2=NC(=C(N2)C3=CC=NC=C3)C4=CC(=C(C=C4)Cl)O
In short: as §1

[7] = compound: C1=CC=C2C(=C1)C3=NNC4=CC=CC(=C43)C2=O
In short: as §1

[8] = compound: C1CCN(C1)C(=O)NC2=CC=CC(=C2)NC3=NC=C(C(=N3)NCCC4=CN=CN4)Br
In short: as §1

[9] = compound: C1CN(CCC1(CC2=CC=C(C=C2)Cl)N)C3=NC=NC4=C3C=CN4
In short: as §1

[10] = compound: C1COCCN1CCN2C3=CC=CC=C3N=C2NC(=O)C4=CC(=CC=C4)[N+](=O)[O-] [IRAK-1-4 Inhibitor I]
In short: as §1

[11] = compound: C=CC(=O)N1CCC[C@@H](n2nc(-c3ccc(Oc4ccccc4)cc3)c3c(N)ncnc32)C1 [ibrutinib]
In short: as §1

[12] = compound: CC(=O)c1cnc2ccc(-c3cc(Cl)c(O)c(Cl)c3)nc2c1N[C@H]1CC[C@H](CN(C)C)CC1
In short: as §1

[13] = compound: CC(C)(C)Cn1c(N)nc2ccc(-c3[nH]c(C(C)(C)C)nc3-c3ccc(F)cc3)nc21 [ralimetinib]
In short: as §1

[14] = compound: CC(C)(O)CC(=O)NCCn1ccc2ncnc(Nc3ccc(Oc4cccc(C(F)(F)F)c4)c(Cl)c3)c21
In short: as §1

[15] = compound: CC(C)C1=C2N=C(C=C(N2N=C1)NCC3=CC=CC=C3)NCCCCCCN
In short: as §1

[16] = compound: CC1=C(C(CC(=O)N1)C2=CC=C(C=C2)C(F)(F)F)C(=O)NC3=C(C=C4C(=C3)C=NN4)F
In short: as §1

[17] = compound: CC1=C(C2=C(C=C1)C(=O)C3=CC=CC=C3N2CCCN)C
In short: as §1

[18] = compound: CC1=C(C=C(C=C1)NC(=O)C2=CC(=CC=C2)C(C)(C)C#N)NC3=CC4=C(C=C3)N=CN(C4=O)C
In short: as §1

[19] = compound: CC1=C(C=C(C=C1)NC(=O)C2=CC(=CC=C2)N(C)C)NC(=O)C3=CC=C(C=C3)O
In short: as §1

[20] = compound: CC1=CC=C(C=C1)SC2=C3C=C(SC3=CN=C2)C(=O)N
In short: as §1

Measured: log2 fold change

PCBP2 isoform 8 (UniProt Q15366)
Sequence of UniProt Q15366 (Q15366 whole entry, looked up): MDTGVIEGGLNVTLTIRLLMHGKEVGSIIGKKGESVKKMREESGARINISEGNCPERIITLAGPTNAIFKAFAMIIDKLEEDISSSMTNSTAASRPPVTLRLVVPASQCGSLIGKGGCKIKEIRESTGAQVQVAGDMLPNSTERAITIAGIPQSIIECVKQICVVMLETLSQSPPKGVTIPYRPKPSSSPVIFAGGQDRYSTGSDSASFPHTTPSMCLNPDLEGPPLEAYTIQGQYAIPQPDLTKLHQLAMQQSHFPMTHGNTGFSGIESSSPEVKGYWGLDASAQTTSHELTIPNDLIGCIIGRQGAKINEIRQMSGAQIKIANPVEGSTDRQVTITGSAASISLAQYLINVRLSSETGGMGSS
inactive: [1] 0.118 | [2] -0.287 | [3] 0.024 | [4] 0.001 | [5] -0.039 | [6] 0.087 | [7] -0.041 | [8] -0.088 | [9] 0.01 | [10] 0.018 | [11] 0.15 | [12] 0.003 | [13] -0.003 | [14] -0.041 | [15] -0.005 | [16] -0.011 | [17] -0.007 | [18] 0.071 | [19] -0.05 | [20] -0.043

PDCD6IP isoform 2 (UniProt Q8WUM4)
inactive: [1] 0.027 | [2] 0.046 | [3] 0.009 | [4] 0.01 | [5] -0.02 | [6] 0.007 | [7] -0.007 | [8] 0.002 | [9] 0.007 | [10] -0.002 | [11] -0.035 | [12] 0.009 | [13] 0.003 | [14] 0.025 | [15] 0.013 | [16] -0.006 | [17] 0.046 | [18] -0.013 | [19] 0.029 | [20] 0.016

PWP2 (UniProt Q15269)
Sequence of UniProt Q15269 (Q15269 whole entry, looked up): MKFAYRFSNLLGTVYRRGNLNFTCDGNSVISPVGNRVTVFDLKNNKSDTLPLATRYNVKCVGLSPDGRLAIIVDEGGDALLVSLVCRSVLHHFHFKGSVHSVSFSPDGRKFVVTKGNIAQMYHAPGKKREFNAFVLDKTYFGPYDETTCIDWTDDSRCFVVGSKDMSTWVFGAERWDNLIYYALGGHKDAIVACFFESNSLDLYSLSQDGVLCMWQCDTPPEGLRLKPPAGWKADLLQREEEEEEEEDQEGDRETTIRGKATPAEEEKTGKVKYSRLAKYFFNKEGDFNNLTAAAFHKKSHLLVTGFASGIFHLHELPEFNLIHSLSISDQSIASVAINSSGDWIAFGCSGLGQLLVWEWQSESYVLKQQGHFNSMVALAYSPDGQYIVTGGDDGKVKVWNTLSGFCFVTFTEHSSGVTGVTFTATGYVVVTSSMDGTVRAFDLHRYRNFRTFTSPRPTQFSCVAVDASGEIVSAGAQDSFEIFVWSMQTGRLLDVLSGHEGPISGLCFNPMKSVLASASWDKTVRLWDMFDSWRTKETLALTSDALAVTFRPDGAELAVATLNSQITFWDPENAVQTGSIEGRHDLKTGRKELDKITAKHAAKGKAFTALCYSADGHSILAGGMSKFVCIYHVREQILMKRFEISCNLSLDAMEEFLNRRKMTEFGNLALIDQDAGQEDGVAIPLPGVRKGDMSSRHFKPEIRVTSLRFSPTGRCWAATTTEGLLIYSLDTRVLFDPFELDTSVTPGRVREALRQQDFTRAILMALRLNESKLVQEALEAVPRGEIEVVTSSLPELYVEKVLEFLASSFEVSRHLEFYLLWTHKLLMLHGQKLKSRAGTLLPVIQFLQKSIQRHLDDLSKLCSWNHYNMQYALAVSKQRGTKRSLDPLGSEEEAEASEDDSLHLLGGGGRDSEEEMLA
inactive: [1] 0.051 | [2] -0.076 | [3] -0.036 | [4] 0.02 | [5] 0.015 | [6] -0.012 | [7] -0.013 | [8] 0.018 | [9] 0.04 | [10] -0.027 | [11] 0.003 | [12] -0.021 | [13] 0.048 | [14] 0.027 | [15] 0.009 | [16] 0.037 | [17] -0.014 | [18] -0.035 | [19] 0.018 | [20] 0.015

PPP1R8 (UniProt Q12972)
Sequence of UniProt Q12972 (Q12972 whole entry, looked up): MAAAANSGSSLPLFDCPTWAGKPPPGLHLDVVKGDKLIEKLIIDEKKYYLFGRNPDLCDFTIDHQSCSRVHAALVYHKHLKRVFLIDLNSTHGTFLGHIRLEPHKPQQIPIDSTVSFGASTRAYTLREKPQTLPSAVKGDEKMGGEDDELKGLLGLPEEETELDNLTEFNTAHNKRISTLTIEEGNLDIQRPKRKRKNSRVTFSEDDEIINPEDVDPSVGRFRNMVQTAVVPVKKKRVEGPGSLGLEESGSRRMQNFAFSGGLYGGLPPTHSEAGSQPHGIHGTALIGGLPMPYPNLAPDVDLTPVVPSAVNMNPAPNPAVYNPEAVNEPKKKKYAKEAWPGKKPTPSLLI
inactive: [1] 0.002 | [2] -0.032 | [3] 0.029 | [4] 0.002 | [5] -0.012 | [6] 0.008 | [7] 0.007 | [8] -0.009 | [9] 0.02 | [10] 0.008 | [11] -0.029 | [12] -0.026 | [13] -0.039 | [14] -0.031 | [15] 0.011 | [16] -0.011 | [17] -0.034 | [18] 0.002 | [19] -0.036 | [20] -0.028

PPT2 isoform 3 (UniProt Q9UMR5)
inactive: [1] 0.038 | [2] -0.113 | [3] 0.001 | [4] 0.014 | [5] -0.012 | [6] -0.057 | [7] 0.042 | [8] 0.01 | [9] 0.043 | [10] 0.122 | [11] 0.03 | [12] 0.068 | [13] -0.001 | [14] -0.022 | [15] -0.019 | [16] -0.026 | [17] 0.002 | [18] -0.038 | [19] -0.015 | [20] -0.013

PDCD6IP (UniProt Q8WUM4)
inactive: [1] -0.016 | [2] 0.021 | [3] -0.036 | [4] 0 | [5] 0.108 | [6] 0.03 | [7] 0.013 | [8] 0.07 | [9] 0.012 | [10] -0.094 | [11] -0.056 | [12] 0.042 | [13] -0.066 | [14] -0.004 | [15] 0.078 | [16] 0.009 | [17] 0.004 | [18] -0.037 | [19] 0.02 | [20] -0.03

PSTPIP2 (UniProt Q9H939)
inactive: [1] 0.002 | [2] 0.05 | [3] -0.028 | [4] 0.055 | [5] -0.031 | [6] -0.003 | [7] -0.122 | [8] 0.01 | [9] 0.005 | [10] 0.009 | [11] -0.019 | [12] -0.037 | [13] -0.024 | [14] 0.012 | [15] 0.001 | [16] -0.049 | [17] -0.037 | [18] 0.022 | [19] -0.001 | [20] -0.034

PGRMC1 (UniProt O00264)
Sequence of UniProt O00264 (O00264 whole entry, looked up): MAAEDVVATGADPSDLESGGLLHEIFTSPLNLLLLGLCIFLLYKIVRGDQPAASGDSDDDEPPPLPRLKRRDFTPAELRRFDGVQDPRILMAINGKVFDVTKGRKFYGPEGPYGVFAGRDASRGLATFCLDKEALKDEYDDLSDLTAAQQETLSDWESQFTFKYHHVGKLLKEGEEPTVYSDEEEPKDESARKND
inactive: [1] -0.032 | [2] -0.378 | [3] 0.025 | [4] -0.029 | [5] 0.003 | [6] 0.018 | [7] -0.004 | [8] 0.008 | [9] 0.013 | [10] -0.005 | [11] 0.057 | [12] 0.013 | [13] 0.008 | [14] -0.01 | [15] -0.035 | [16] 0.004 | [17] 0.022 | [18] -0.066 | [19] -0.007 | [20] -0.005

PTPN6 isoform 4 (UniProt P29350)
Sequence of UniProt P29350 (P29350 whole entry, looked up): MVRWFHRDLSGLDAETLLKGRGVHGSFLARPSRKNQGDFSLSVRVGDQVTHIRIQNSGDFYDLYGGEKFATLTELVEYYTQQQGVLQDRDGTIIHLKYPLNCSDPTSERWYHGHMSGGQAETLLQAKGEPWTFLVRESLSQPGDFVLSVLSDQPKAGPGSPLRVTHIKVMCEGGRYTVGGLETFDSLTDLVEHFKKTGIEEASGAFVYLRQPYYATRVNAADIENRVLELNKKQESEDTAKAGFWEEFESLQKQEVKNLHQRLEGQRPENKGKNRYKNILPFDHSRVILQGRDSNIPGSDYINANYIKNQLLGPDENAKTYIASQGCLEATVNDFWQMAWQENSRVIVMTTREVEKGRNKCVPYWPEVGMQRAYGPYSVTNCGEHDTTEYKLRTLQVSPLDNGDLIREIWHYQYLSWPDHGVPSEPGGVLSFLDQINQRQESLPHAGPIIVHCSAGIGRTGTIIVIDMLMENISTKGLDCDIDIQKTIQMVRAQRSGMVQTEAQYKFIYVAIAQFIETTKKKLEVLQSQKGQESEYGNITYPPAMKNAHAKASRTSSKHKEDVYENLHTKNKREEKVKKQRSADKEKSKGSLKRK
inactive: [1] 0.054 | [2] 0.097 | [3] -0.03 | [4] -0.05 | [5] 0.047 | [6] 0.04 | [7] 0.033 | [8] -0.078 | [9] -0.224 | [10] -0.073 | [11] 0.051 | [12] -0.077 | [13] 0.045 | [14] -0.026 | [15] 0.019 | [16] 0 | [17] -0.081 | [18] -0.031 | [19] 0.011 | [20] 0.054

PGGT1B (UniProt P53609)
Sequence of UniProt P53609 (P53609 whole entry, looked up): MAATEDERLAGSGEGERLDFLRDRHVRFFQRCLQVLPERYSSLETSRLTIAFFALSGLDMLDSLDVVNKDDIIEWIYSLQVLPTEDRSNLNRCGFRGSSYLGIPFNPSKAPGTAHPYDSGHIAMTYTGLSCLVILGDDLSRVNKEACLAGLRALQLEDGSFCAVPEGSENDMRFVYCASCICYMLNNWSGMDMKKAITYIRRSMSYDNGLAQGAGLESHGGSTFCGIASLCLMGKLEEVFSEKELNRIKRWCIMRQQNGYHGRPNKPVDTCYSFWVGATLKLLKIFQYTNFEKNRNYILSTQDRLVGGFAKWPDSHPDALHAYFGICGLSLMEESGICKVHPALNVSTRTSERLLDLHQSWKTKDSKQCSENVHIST
inactive: [1] -0.02 | [2] 0.039 | [3] -0.076 | [4] -0.011 | [5] 0.047 | [6] 0.14 | [7] 0.045 | [8] 0.008 | [9] -0.018 | [10] -0.006 | [11] -0.018 | [12] 0.004 | [13] -0.015 | [14] 0.03 | [15] -0.092 | [16] 0.002 | [17] 0.032 | [18] -0.039 | [19] -0.011 | [20] 0.007

POLR3E (UniProt Q9NVU0)
Sequence of UniProt Q9NVU0 (Q9NVU0 whole entry, looked up): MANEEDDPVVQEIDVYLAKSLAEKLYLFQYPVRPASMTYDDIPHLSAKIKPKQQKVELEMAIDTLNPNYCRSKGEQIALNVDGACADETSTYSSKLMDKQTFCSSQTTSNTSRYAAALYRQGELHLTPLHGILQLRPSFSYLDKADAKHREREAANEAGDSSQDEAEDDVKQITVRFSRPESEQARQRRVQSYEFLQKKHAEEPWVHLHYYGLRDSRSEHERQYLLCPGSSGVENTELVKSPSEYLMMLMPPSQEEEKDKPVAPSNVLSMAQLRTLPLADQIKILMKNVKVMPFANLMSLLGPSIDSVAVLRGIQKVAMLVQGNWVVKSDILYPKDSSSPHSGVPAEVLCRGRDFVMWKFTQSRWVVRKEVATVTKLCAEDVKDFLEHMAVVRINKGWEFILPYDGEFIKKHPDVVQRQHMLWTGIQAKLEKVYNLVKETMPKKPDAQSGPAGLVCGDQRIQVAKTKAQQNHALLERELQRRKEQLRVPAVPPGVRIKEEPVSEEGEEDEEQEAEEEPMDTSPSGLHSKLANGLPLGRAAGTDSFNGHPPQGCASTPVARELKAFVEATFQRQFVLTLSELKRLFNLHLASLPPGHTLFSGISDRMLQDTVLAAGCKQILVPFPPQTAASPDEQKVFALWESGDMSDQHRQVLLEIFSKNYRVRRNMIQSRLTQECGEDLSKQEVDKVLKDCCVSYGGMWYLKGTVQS
inactive: [1] 0.003 | [2] 0.003 | [3] -0.007 | [4] 0.017 | [5] 0.005 | [6] 0.006 | [7] -0.001 | [8] -0.03 | [9] -0.007 | [10] -0.016 | [11] 0.02 | [12] 0.018 | [13] 0.043 | [14] -0.006 | [15] 0.029 | [16] 0.025 | [17] -0.021 | [18] -0.004 | [19] 0.003 | [20] 0.007

PTPN1 (UniProt P18031)
Sequence of UniProt P18031 (P18031 whole entry, looked up): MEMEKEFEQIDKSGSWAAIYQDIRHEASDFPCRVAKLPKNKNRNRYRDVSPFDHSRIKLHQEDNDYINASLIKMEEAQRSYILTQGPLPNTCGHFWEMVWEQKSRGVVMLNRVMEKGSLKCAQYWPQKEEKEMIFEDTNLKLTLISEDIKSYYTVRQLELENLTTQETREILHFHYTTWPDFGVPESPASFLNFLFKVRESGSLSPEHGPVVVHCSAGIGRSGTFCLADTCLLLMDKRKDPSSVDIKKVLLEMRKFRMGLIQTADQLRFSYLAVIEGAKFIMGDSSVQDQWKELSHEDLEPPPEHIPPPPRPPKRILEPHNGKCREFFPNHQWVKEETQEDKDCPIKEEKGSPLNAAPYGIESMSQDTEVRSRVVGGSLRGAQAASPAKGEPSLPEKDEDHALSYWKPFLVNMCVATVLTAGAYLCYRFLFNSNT
inactive: [1] -0.007 | [2] 0.065 | [3] -0.015 | [4] 0.025 | [5] -0.011 | [6] -0.005 | [7] -0.019 | [8] 0.027 | [9] -0.017 | [10] 0.024 | [11] -0.003 | [12] -0.024 | [13] 0.018 | [14] 0.024 | [15] 0.006 | [16] -0.005 | [17] -0.002 | [18] 0.006 | [19] 0.049 | [20] 0.016

POLD3 (UniProt Q15054)
Sequence of UniProt Q15054 (Q15054 whole entry, looked up): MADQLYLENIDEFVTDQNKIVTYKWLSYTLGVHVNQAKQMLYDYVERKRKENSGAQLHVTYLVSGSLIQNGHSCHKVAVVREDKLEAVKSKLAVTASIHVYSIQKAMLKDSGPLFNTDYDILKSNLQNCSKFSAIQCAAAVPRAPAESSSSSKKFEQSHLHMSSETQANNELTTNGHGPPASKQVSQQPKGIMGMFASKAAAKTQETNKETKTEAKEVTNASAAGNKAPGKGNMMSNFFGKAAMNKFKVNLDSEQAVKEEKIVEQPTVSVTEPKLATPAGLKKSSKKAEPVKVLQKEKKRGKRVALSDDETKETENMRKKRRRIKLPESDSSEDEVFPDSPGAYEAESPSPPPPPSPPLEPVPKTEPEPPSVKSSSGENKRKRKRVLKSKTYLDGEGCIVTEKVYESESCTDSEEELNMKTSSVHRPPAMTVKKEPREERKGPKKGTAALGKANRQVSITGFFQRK
inactive: [1] 0.015 | [2] 0.002 | [3] -0.006 | [4] -0.003 | [5] -0.048 | [6] 0.01 | [7] -0.048 | [8] -0.058 | [9] -0.012 | [10] -0.035 | [11] 0.018 | [12] 0.006 | [13] -0.027 | [14] -0.004 | [15] 0.035 | [16] 0.019 | [17] -0.008 | [18] -0.022 | [19] -0.017 | [20] -0.038

PWP1 (UniProt Q13610)
inactive: [1] -0.02 | [2] -0.025 | [3] 0.045 | [4] 0.057 | [5] 0.007 | [6] 0 | [7] 0.031 | [8] 0.008 | [9] -0.032 | [10] 0.005 | [11] 0.022 | [12] -0.017 | [13] 0.012 | [14] -0.011 | [15] -0.02 | [16] -0.053 | [17] -0.025 | [18] -0.009 | [19] 0.032 | [20] -0.001

PRKACB isoform 2 (UniProt P22694)
active: [8] 0.352 | [9] 0.354 | [12] 0.693
inactive: [1] -0.033 | [2] -0.03 | [3] -0.03 | [4] 0.04 | [5] -0.028 | [6] -0.019 | [7] 0.129 | [10] 0.009 | [11] -0.006 | [13] 0.033 | [14] -0.03 | [15] -0.013 | [16] 0.025 | [17] -0.014 | [18] -0.037 | [19] 0.014 | [20] -0.024

PI4K2B (UniProt Q8TCG2)
Sequence of UniProt Q8TCG2 (Q8TCG2 whole entry, looked up): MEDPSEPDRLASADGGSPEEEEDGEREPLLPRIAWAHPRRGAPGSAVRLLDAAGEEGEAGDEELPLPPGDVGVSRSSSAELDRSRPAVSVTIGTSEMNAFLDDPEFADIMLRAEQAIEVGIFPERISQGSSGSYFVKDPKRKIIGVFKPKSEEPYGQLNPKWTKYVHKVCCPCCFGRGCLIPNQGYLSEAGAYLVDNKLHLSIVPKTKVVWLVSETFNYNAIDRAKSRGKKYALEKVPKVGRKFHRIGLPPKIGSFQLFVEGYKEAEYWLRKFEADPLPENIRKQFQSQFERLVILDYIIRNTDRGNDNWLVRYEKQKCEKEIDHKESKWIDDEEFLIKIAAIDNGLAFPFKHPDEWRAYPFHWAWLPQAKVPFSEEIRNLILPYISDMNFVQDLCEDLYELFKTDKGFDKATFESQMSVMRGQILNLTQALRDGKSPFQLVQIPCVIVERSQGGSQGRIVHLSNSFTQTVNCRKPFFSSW
inactive: [1] 0.023 | [2] 0.035 | [3] -0.041 | [4] -0.089 | [5] -0.002 | [6] -0.047 | [7] 0.009 | [8] -0.07 | [9] 0.136 | [10] 0.026 | [11] -0.028 | [12] 0.04 | [13] 0.103 | [14] 0.069 | [15] -0.063 | [16] -0.075 | [17] -0.005 | [18] -0.082 | [19] 0.001 | [20] 0.005
